Assay results published in ChEMBL document CHEMBL1961873, “Compounds: GSK PKIS; Assays: Nanosyn kinase panel” (2012).
Values joined by “and” are separate entries in the source; they are usually repeats but may differ in a detail not shown here. Equal values may be shown once.

Key:
[1] = target: Tyrosine-protein kinase receptor UFO (Homo sapiens) (UniProt P30530); settings: at 1 µM
[2] = target: Tyrosine-protein kinase Blk (Homo sapiens) (UniProt P51451); settings: at 0.1 µM
[3] = target: Tyrosine-protein kinase Blk (Homo sapiens) (UniProt P51451); settings: at 1 µM
[4] = target: T1, Cytoplasmic tyrosine-protein kinase BMX (Homo sapiens) (UniProt P51813); settings: at 0.1 µM
T1 sequence (whole entry): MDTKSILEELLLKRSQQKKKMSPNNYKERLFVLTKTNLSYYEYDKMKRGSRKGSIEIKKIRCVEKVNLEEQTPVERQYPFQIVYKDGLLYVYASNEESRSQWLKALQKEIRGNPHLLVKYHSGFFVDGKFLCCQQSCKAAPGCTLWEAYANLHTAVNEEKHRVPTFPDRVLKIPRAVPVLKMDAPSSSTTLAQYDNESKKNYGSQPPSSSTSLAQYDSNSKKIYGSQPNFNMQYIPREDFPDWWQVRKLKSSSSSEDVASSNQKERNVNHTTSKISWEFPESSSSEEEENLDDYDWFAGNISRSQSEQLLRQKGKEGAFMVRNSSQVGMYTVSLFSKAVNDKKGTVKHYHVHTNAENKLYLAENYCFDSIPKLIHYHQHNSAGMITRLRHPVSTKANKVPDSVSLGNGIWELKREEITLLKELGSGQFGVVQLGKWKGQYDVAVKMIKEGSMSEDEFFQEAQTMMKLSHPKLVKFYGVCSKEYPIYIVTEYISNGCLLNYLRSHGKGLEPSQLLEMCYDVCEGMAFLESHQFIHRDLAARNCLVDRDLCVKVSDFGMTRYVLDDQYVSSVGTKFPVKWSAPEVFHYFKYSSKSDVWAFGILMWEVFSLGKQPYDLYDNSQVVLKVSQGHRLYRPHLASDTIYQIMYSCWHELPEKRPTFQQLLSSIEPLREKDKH

[5] = target: T1, Cytoplasmic tyrosine-protein kinase BMX (Homo sapiens); settings: at 1 µM
[6] = target: Protein-tyrosine kinase 6 (Homo sapiens) (UniProt Q13882); settings: at 0.1 µM
[7] = target: Protein-tyrosine kinase 6 (Homo sapiens) (UniProt Q13882); settings: at 1 µM
[8] = target: Tyrosine-protein kinase BTK (Homo sapiens) (UniProt Q06187); settings: at 0.1 µM
Sequence of Tyrosine-protein kinase BTK (Homo sapiens) (Q06187 whole entry): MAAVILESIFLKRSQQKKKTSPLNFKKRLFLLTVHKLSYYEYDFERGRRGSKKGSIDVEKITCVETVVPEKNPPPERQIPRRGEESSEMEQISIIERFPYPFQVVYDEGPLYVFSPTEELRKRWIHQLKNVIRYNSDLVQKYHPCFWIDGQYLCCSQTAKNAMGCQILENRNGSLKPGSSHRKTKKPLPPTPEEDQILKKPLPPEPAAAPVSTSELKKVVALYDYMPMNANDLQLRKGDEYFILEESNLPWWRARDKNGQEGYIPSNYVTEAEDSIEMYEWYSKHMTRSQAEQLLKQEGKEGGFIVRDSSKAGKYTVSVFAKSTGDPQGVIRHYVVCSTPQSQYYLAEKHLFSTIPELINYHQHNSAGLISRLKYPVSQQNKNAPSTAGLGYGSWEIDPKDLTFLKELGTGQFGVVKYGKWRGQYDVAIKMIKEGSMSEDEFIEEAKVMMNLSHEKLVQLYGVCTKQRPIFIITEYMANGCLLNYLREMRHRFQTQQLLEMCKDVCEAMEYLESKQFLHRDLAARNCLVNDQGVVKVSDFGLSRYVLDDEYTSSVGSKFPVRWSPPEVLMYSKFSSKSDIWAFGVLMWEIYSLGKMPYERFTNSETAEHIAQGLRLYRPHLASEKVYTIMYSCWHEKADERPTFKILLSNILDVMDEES

[9] = target: Tyrosine-protein kinase BTK (Homo sapiens) (UniProt Q06187); settings: at 1 µM
[10] = target: Tyrosine-protein kinase CSK (Homo sapiens) (UniProt P41240); settings: at 0.1 µM
[11] = target: Tyrosine-protein kinase CSK (Homo sapiens) (UniProt P41240); settings: at 1 µM
[12] = target: T2, Discoidin domain-containing receptor 2 (Homo sapiens) (UniProt Q16832); settings: at 0.1 µM
T2 sequence (whole entry): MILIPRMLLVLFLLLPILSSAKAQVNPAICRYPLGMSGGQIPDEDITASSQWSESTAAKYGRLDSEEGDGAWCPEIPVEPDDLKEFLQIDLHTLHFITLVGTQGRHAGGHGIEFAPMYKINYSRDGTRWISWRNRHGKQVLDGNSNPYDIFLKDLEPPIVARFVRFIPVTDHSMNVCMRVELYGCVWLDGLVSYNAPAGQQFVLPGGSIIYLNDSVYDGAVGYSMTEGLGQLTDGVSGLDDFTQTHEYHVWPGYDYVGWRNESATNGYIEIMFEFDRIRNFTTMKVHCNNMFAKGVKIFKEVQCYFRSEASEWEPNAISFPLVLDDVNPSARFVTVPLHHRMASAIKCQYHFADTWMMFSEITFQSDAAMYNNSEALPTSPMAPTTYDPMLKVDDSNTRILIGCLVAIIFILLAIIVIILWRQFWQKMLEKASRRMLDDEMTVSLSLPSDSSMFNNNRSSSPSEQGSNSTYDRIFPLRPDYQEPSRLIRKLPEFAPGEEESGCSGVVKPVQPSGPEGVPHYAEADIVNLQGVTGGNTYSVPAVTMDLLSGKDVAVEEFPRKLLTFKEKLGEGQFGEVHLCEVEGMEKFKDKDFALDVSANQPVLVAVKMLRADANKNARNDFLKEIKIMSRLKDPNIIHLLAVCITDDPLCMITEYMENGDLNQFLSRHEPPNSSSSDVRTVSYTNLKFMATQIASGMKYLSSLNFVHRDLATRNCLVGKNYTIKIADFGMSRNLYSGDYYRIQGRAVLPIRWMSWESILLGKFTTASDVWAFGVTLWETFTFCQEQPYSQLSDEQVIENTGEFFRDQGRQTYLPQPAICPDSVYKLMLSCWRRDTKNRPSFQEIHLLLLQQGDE

[13] = target: T2, Discoidin domain-containing receptor 2 (Homo sapiens); settings: at 1 µM
[14] = target: Epidermal growth factor receptor (Homo sapiens) (UniProt P00533); settings: at 0.1 µM
Sequence of Epidermal growth factor receptor (Homo sapiens) (P00533 whole entry): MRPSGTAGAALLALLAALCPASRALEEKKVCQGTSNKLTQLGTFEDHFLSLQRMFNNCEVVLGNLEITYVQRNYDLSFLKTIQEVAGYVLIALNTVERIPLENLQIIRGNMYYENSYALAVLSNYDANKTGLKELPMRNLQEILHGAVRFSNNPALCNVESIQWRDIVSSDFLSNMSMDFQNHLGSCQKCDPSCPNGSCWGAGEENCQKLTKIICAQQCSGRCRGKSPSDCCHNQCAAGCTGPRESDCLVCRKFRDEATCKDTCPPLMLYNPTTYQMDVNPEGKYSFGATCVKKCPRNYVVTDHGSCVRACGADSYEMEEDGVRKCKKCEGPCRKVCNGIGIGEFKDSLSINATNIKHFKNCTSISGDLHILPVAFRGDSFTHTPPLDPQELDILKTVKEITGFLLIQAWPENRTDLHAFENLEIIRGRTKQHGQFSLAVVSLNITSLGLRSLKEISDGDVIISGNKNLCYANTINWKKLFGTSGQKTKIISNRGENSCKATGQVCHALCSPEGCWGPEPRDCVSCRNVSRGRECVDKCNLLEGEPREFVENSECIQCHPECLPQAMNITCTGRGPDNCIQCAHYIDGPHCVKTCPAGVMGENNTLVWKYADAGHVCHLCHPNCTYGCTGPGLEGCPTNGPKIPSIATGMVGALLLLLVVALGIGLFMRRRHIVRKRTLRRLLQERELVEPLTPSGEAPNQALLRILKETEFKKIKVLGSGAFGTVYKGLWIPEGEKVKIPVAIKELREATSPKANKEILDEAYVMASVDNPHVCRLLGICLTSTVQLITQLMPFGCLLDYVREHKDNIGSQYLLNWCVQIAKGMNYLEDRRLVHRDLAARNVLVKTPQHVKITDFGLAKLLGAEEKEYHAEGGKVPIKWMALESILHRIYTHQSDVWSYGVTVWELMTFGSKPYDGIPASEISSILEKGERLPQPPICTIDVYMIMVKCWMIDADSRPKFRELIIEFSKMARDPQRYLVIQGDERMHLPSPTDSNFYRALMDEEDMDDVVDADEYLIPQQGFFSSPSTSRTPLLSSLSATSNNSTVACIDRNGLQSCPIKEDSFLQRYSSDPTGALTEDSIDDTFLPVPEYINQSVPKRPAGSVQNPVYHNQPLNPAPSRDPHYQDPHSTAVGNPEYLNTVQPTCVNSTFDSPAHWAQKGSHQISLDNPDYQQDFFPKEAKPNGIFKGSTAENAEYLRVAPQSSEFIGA

[15] = target: Epidermal growth factor receptor (Homo sapiens) (UniProt P00533); settings: at 1 µM
[16] = system: Epidermal growth factor receptor (Homo sapiens), P00533 [L858R]; settings: at 0.1 µM
Sequence of Epidermal growth factor receptor (Homo sapiens), P00533 [L858R] (P00533 whole entry L858R): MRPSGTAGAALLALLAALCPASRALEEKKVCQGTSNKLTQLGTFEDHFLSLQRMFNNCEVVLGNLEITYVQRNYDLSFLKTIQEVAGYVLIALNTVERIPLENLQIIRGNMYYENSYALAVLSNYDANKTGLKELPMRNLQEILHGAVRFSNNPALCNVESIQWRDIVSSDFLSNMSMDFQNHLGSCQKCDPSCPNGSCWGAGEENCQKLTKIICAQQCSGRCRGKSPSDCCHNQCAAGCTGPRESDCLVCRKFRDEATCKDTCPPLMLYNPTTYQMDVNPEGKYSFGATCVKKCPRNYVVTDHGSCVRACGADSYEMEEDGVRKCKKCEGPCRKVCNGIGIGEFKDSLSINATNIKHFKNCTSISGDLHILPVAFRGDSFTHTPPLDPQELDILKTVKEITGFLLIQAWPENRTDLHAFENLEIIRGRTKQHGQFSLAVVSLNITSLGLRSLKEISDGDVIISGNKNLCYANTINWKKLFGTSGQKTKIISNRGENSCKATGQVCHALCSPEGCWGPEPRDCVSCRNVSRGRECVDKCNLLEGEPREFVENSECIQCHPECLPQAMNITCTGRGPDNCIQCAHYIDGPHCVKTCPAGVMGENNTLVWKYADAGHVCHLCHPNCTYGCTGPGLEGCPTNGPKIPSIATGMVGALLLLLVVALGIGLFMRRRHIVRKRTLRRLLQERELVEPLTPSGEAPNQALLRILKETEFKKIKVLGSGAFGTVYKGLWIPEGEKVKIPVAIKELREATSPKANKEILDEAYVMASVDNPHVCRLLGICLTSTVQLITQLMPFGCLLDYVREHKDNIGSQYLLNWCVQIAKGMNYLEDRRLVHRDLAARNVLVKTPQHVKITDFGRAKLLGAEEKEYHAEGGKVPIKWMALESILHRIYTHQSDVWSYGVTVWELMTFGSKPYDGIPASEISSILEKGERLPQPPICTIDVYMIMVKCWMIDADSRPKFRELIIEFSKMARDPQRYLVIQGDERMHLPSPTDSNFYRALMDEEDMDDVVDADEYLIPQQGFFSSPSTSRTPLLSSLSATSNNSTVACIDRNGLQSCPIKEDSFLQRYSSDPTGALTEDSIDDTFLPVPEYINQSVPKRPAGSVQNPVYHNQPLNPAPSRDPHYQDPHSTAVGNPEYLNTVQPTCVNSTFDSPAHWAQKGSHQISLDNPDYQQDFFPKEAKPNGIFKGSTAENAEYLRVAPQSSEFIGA

[17] = system: Epidermal growth factor receptor (Homo sapiens), P00533 [L858R]; settings: at 1 µM
[18] = system: Epidermal growth factor receptor (Homo sapiens), P00533 [L861Q]; settings: at 0.1 µM
Sequence of Epidermal growth factor receptor (Homo sapiens), P00533 [L861Q] (P00533 whole entry L861Q): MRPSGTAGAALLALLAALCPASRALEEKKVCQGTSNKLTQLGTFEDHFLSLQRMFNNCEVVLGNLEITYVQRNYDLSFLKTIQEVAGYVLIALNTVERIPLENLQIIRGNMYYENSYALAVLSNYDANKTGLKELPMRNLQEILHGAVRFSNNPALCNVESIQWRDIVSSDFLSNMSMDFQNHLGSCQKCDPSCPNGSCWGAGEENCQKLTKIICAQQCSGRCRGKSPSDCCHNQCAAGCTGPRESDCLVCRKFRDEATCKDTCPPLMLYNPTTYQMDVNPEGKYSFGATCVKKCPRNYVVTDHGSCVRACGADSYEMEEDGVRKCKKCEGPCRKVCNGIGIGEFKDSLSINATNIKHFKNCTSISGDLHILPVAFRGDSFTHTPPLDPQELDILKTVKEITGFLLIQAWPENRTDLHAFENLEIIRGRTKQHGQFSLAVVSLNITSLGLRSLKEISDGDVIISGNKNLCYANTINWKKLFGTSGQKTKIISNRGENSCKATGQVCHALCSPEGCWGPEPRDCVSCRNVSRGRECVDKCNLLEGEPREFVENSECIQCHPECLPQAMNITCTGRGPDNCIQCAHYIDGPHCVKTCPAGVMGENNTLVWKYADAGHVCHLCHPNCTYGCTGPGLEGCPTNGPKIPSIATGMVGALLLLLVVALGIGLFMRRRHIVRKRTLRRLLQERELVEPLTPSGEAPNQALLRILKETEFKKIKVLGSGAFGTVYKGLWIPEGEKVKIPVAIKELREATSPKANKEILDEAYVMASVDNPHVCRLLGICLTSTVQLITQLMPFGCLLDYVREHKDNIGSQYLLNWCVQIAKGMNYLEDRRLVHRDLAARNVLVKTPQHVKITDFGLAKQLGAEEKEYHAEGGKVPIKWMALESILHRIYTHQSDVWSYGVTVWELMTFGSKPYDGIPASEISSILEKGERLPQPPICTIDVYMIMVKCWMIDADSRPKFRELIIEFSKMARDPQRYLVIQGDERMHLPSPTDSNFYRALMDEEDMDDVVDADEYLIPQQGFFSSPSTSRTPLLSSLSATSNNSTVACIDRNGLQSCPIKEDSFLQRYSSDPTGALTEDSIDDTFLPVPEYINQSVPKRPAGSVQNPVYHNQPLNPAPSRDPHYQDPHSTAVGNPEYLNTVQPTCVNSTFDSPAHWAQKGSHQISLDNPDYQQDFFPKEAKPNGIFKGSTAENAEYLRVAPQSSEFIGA

[19] = system: Epidermal growth factor receptor (Homo sapiens), P00533 [L861Q]; settings: at 1 µM
[20] = system: Epidermal growth factor receptor (Homo sapiens), P00533 [T790M]; settings: at 0.1 µM

Sequence of Tyrosine-protein kinase Blk (Homo sapiens) (P51451 2-505 limits assumed): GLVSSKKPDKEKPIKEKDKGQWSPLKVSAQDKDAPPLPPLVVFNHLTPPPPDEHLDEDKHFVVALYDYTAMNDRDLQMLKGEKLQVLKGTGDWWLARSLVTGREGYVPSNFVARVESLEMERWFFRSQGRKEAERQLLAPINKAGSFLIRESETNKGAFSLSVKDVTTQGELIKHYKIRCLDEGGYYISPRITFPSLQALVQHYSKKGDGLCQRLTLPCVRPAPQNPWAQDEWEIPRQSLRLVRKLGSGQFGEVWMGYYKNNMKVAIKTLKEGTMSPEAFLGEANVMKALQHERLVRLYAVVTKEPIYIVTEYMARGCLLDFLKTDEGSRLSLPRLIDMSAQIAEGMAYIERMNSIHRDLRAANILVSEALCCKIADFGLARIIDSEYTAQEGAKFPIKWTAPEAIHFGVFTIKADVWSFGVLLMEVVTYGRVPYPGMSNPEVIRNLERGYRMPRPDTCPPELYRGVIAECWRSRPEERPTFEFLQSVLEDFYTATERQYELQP

SMILES | inhibition [1] | inhibition [2] | inhibition [3] | inhibition [4] | inhibition [5] | inhibition [6] | inhibition [7] | inhibition [8] | inhibition [9] | inhibition [10] | inhibition [11] | inhibition [12] | inhibition [13] | inhibition [14] | inhibition [15] | inhibition [16] | inhibition [17] | inhibition [18] | inhibition [19] | inhibition [20]
CCN1CCC(C(=O)Nc2n[nH]c3nnc(-c4cccc(F)c4F)cc23)CC1 | 2.22% | 0.62% | 2.33% | -0.1% | 1.04% | -0.63% | -0.63% | 0% | -0.5% | 2.49% | -0.26% | 1.13% | 1.17% | 1.21% | 2.27% | -0.75% | 1.38% | -0.05% | -0.76% | -1.59%
CNC(=O)c1ncccc1Nc1nc(Nc2cc3c(cc2OC)CCCN3C(=O)CN(C)C)nc2[nH]ccc12 | 53.5% | 2.8% | 7.25% | 3.62% | 4.96% | 4% | 6.37% | 0.46% | 1.22% | 2.99% | 2.18% | 2.33% | 3.8% | 1.65% | 7.76% | 4.57% | 22.4% | 4.79% | 7.78% | 13.2%
Nc1nonc1-c1nc2cnccc2n1C1CC1 | 0.16% and -1.32% | 2.66% and -2.38% | 4.59% and -2.3% | 6.52% and -2.61% | 4.75% and 2.31% | 5.31% and 2.92% | 3.69% and 2.66% | 1.67% and -4.68% | 1.98% and -4.91% | 3.81% and 3.48% | 2.08% and 1.45% | 1.46% and 1.25% | 2.24% and 0.96% | 1.3% and -3.46% | 4.4% and -3.77% | 1.41% and 2.54% | 0.67% and 3.32% | 4% and 2.76% | -0.36% and -1.27% | 1.58% and 0.88%
O=C(O[C@H]1CN[C@H](C#Cc2cc3ncnc(Nc4ccc5c(ccn5Cc5cc(F)ccc5F)c4)c3s2)C1)N1CCOCC1 | -5.54% | 2.36% | 8.13% | 4.47% | 4.96% | 3.43% | 4.9% | 0.02% | 2.23% | 3.21% | 2.68% | 2.04% | 2.8% | 65.5% | 76.4% | 11.2% | 53.6% | 22.6% | 39% | 20%
CNC(=O)c1sc(-n2cnc3cc(OC)c(OC)cc32)cc1OCc1ccccc1C(F)(F)F | -2.36% | 3.39% | 7.51% | 4.57% | 2.17% | 0.08% | 2.98% | 0.62% | 3.2% | 3.42% | 7.18% | 2.3% | 2.7% | -0.83% | 2.09% | 0.74% | -0.13% | 1.16% | 1.23% | 0.64%
CCn1c(-c2nonc2N)nc2cncc(C(=O)NCCNC)c21 | -6.19% | 3.13% | 5.42% | 3.81% | 5.15% | 2.42% | 5.45% | -1.55% | 0.11% | 3.43% | 4.95% | 1.54% | 2.38% | 0.28% | 5.41% | 4.66% | 6.79% | 4.01% | 2.21% | 2.41%
COc1cc(N2CCN(C(C)C)CC2)ccc1Nc1nc(Nc2cccc3ncccc23)c2cc[nH]c2n1 | 5.43% | 0.1% | 2.64% | 5.26% | -0.89% | -1.05% | -2.93% | -0.29% | -0.05% | -1.28% | -2.41% | 4.81% | 8.24% | 1.36% | 2.64% | -1.25% | 3.3% | -0.92% | 0.99% | -1.02%
CCCNc1cccc(-n2ncc3c(N/N=C/c4ccncc4)ncnc32)c1 | 13.2% | 14.2% | 62.9% | 1.67% | 13.4% | 8.53% | 51% | 1.43% | 4.2% | 2.59% | 12.1% | 1.93% | 7.68% | 3.46% | 33.5% | 14% | 71.8% | 2.74% | 31.4% | -0.43%
CCOc1ccc2c(-c3ccnc(Nc4cc(OC)cc(C(F)(F)F)c4)n3)cnn2n1 | -1.43% | 0.5% | 4.83% | -3.75% | 2.82% | 1.51% | 2.17% | -0.58% | -0.1% | -0.12% | 0.11% | -0.19% | 1.4% | 2.81% | 5.28% | 2.28% | 3.23% | 1.52% | 2.39% | 0.36%
